Bioassay records from PubChem BioAssay.
Only some compounds are listed: those with a hit (about 3.4% of all), similar ones and a draw of the others.
PAFAH1B2 inh: PAFAH1B2 enzyme inhibitors, primary screen, biochemical, fluorescence polarization, human. Platelet-activating factor acetylhydrolase IB subunit alpha2 (Homo sapiens), P68402. recombinant PAFAH1B2, FP-rhodamine activity probe. inhibition, % at 3.39 µM. 1.2% of 340,000 active;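 active means inhibition above the mean of all tested compounds plus 3 SD, cut at about 24% in these data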;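 further: 0% = enzyme with DMSO and 100% = wells lacking PAFAH1B2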
PAFAH2 inh: PAFAH2 enzyme inhibitors, primary screen, biochemical, fluorescence polarization, human; 0.99% of 340,000 active; AID 492956, 2010; inhibition, % at 3.39 µM; recombinant PAFAH2, FP-rhodamine activity probe;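 active means inhibition above the mean over all tested compounds plus 3 SD, cut at about 30% in these data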;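 further: inhibitors block probe labeling of enzyme so polarization drops; 0% = enzyme with DMSO and 100% = wells lacking PAFAH2 protein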
PP5 primary: PP5 phosphatase inhibitors, primary screen, biochemical, fluorescence; Serine/threonine-protein phosphatase 5 (Homo sapiens), P53041; purified PP5c, OMFP substrate fluorescence; inhibition, % at 6.7 µM; 0.18% of 320,000 active; AID 1987, 2009;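 active means inhibition above the campaign's mean inhibition across all tested compounds plus 3 SD, cut at about 9.5% in these data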;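 further: 0% = DMSO only and 100% = 100 µM cantharidin control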
PAFAH1B3 inh: PAFAH1B3 enzyme inhibitors, primary screen, biochemical, fluorescence polarization, human; AID 492972, 2010; recombinant PAFAH1B3, FP-rhodamine probe; 0.28% of 340,000 active; inhibition, % at 3.39 µM; Platelet-activating factor acetylhydrolase IB subunit alpha1 (Homo sapiens), Q15102;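 active means inhibition above the screen-wide average of all tested compounds plus 3 SD, cut at about 25% in these data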;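 further: 0% = enzyme with DMSO only and 100% = wells lacking PAFAH1B3 protein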
PP1 inh: PP1-alpha phosphatase inhibitors, primary screen, counter-screen for PP5 inhibitor project, biochemical, fluorescence, OMFP substrate, single point | Serine/threonine-protein phosphatase PP1-alpha catalytic subunit (Homo sapiens), P62136 | purified PP1alpha | inhibition, % at 6.7 µM | 0.9% of 320,000 active | AID 2235, 2010;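 active means inhibition above the mean inhibition of all tested compounds plus 3 SD, computed separately for each screening campaign, cut at about 15% in these data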
pPAFAH inh: pPAFAH enzyme inhibitors, primary screen, biochemical, fluorescence polarization, human | Platelet-activating factor acetylhydrolase (Homo sapiens), Q13093 | inhibition, % at 3.39 µM | recombinant pPAFAH, FP-rhodamine probe fluorescence polarization | 1.5% of 330,000 active;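 active means inhibition above the mean inhibition across the screen plus 3 SD, cut at about 25% in these data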;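 further: inhibitors block binding of the rhodamine activity-based probe so polarization drops; 0% = enzyme with DMSO and 100% = wells lacking pPAFAH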
Target sequence (Q13093 whole entry, looked up): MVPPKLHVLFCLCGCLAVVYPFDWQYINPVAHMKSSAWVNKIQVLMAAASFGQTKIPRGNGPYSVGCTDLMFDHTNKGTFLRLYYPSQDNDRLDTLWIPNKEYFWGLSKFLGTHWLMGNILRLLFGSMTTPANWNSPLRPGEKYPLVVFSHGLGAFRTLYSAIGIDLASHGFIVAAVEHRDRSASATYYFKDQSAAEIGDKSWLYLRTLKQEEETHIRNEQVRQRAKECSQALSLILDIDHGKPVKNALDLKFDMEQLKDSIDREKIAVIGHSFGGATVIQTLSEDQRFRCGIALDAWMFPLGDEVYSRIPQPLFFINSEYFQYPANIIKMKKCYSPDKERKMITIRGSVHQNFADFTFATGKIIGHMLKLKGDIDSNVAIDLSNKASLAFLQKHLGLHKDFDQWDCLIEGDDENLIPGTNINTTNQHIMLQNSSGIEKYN
Starred values were filed as active, the others as inactive; nt = not tested or not shown.

SMILES	PAFAH1B2 inh	PAFAH2 inh	PP5 primary	PAFAH1B3 inh	PP1 inh	pPAFAH inh
CN(C[C@H](Cc1ccccc1)N(C[C@H](Cc1cccc2ccccc12)N(CCc1ccccc1)N=O)N=O)N=O	-7	3	4	3	16*	0
NC(=S)NN=C1CCCCCCCCCC1	28*	7	nt	3	nt	nt
CC(=O)c1ccccc1NS(=O)(=O)c1ccc2c(c1)CC(=O)N2	0	5	1	0	0	0
CCC(C(=O)OCC(=O)Nc1ccc(C)c(S(=O)(=O)N2CCOCC2)c1)c1ccccc1 (stereo not drawn)	10	6	4	-2	-6	3
Cc1ccc(CS(=O)(=O)CC(C)(O)c2ccc(Cl)cc2)cc1 (stereo not drawn)	27*	-1	1	-8	2	8
CC1=C(CC(=O)c2ccc(Cl)cc2)C(=O)c2ccccc2C1=O	6	2	2	8	5	28*
O=c1[nH][nH]c2c(N=Cc3ccccc3O)ccc(F)c12	40*	62*	nt	61*	nt	nt
C=CCn1c(SCc2ccc(F)cc2)nc2c1c(=O)[nH]c(=O)n2C	6	3	-1	1	6	1
COc1ccccc1CNC(=O)COc1cc2c(c3oc(=O)cc(C)c13)CCC(C)(C)O2	27*	18	4	2	-4	12
O=S(=O)(c1ccc(Cl)cc1)N1CCC(N2CCCCCC2)CC1	3	-1	0	7	2	-2
CSc1ncc(C(=O)Nc2ccc(C(C)=O)cc2)c(-c2ccccc2)n1	1	-1	-1	1	3	-5
CN(CC(=O)NCC(=O)Nc1ccc(F)cc1)CC(=O)Nc1ccc(Cl)c(C(F)(F)F)c1	28*	0	nt	0	nt	nt
Cc1ccc(S(=O)(=O)N2CCC(=O)N(CCOCc3ccc(Cl)cc3)CC2)cc1	14	2	1	-8	0	32*
CN(C(=O)c1cccc(COc2ccc(Cl)cc2Cl)c1)c1ccccc1	27*	-1	3	-7	2	2
COc1ccccc1N1CCN(C(=O)c2ccc3c(c2)NC(=O)C(CSCc2ccccc2C)N3)CC1 (stereo not drawn)	nt	nt	0	nt	23*	25*
C[C@H](CO)N1C[C@H](C)[C@H](CN(C)Cc2ccc(-c3ccccc3)cc2)Oc2ccc(NS(=O)(=O)c3ccccc3)cc2CC1=O	5	0	nt	-1	nt	34*
CC1CCc2cc(F)ccc2N1C(=O)CSc1nnc2c3cc(F)ccc3n(C)c2n1 (stereo not drawn)	1	12	4	-1	-3	4
COc1ccc(C2c3sc(=O)[nH]c3SC3C4CCC(C4)C23)cc1 (stereo not drawn)	5	7	1	9	3	4
COc1ccc(-n2nnnc2SCC(=O)c2ccc(O)c(O)c2)cc1	12	29	3	9	0	30*
CN(CCc1ccccn1)C(=S)NC(=O)c1ccco1	53*	1	0	5	-6	4
CN(C(=O)Cc1c(C(=O)O)n(C)c2ccccc12)c1ccc(Cl)cc1	50*	4	1	-4	0	2
Cc1ccc2[nH]c(O)c(N=Nc3ccccc3[N+](=O)[O-])c2c1	0	5	nt	0	nt	nt
O=C(NC1CCCCC1)C(c1ccc(F)cc1)N(Cc1ccccc1)C(=O)CN1C(=O)c2ccccc2S1(=O)=O (stereo not drawn)	-5	-11	1	6	0	-3
CCOC(=O)C1Nc2ccc(C(F)(F)F)cc2C2c3ccccc3CC12 (stereo not drawn)	3	2	-7	0	-1	-7
Cc1ccc(S(=O)(=O)NCc2cn3c(C)csc3n2)cc1	3	1	3	-2	-4	-2
SMILES	PAFAH1B2 inh	PAFAH2 inh	PP5 primary	PAFAH1B3 inh	PP1 inh	pPAFAH inh
CN(C(=O)COC(=O)c1cc(-c2ccc(Cl)s2)nc2ccccc12)C1CCS(=O)(=O)C1 (stereo not drawn)	-8	-2	3	-4	2	3
CC(Oc1ccc(Br)cc1)C(=O)Nc1nnc(C2CC2)s1 (stereo not drawn)	26*	2	0	3	-1	3
O=C1C(Cl)=C(NCCc2ccccc2)C(=O)c2ccccc21	33*	30*	nt	40*	nt	nt
O=C(NCc1ccco1)c1ccccc1NS(=O)(=O)c1ccc(Br)s1	14	15	1	8	3	28*
Cc1cc(C)cc(NC(=O)C2CCN(c3nccs3)CC2)c1	-4	-6	-5	3	2	0
COc1ccccc1C(=O)Nc1ccc(Oc2nnc(-c3ccc(C)cc3)c3ccccc23)cc1	-5	-10	2	-9	13	-8
O=C(Nc1ccc2oc(-c3ccncc3)nc2c1)c1ccc2c(c1)OCCO2	0	-1	3	10	15	-5
N/C(=N\OC(=O)CCC1CCCC1)c1ccccc1	6	5	2	7	2	6
NC(=O)CSc1nc2scc(-c3ccco3)c2c(=O)n1-c1ccccc1	5	3	4	3	9	28*
CCNC(=O)n1nccc1C(C)Oc1ccc(Cl)cc1 (stereo not drawn)	58*	7	0	1	1	14
Cc1ccc(C)c(NC(=O)COc2coc(CN3CCc4ccccc4C3)cc2=O)c1	3	3	-1	1	-1	8
Cc1ccc(Nc2ccc(C(=O)O)cc2N)cc1	nt	nt	3	nt	-1	28*
N#Cc1nc(COc2ccc(Br)cc2)oc1NCCCn1ccnc1	25*	0	5	-1	-13	1
O=C(O)CCn1cc(C2CC(c3ccccc3)=NN2c2ccccc2)c(-c2ccccc2)n1 (stereo not drawn)	8	12	6	-5	15*	27*
CCOC(=O)c1ccc(/[N+]([O-])=C/c2ccccc2)cc1	4	4	-3	18	-3	2
CNC(=S)N1CCN(c2nc3ccccc3s2)CC1	3	-3	-2	0	0	2
COc1cc2cccc(OC)c(=O)c2c(OC)c1OC	-1	-3	3	8	-2	-3
Cn1ccnc1SC(=O)N1c2ccccc2Sc2ccccc21	3	4	2	-1	1	3
COc1ccc(C2CC(c3ccc(OC)c(OC)c3)=NN2S(C)(=O)=O)cc1 (stereo not drawn)	-2	-14	1	-3	-2	1
